# Assay results from publication PMC7862700, “An all-to-all approach to the identification of sequence-specific readers for epigenetic DNA modifications on cytosine”.
# What was measured:
# Assay in all cases: DAPPL (digital affinity profiling via proximity ligation, sequencing); 10 mM Tris-HCl pH 7.5, 50 mM NaCl, 1 mM DTT, 4% glycerol, room temperature, 30 min; GST-TFs on glutathione beads, 16-mer random dsDNA library, 0.1% formaldehyde crosslink after washing; high values mean tight binding
# FEV = biological target: T1, FEV (Homo sapiens, UniProt Q99581 1-238); settings: protein: recombinant; tags: N-terminal GST; dsDNA, one strand shown
# T1 sequence: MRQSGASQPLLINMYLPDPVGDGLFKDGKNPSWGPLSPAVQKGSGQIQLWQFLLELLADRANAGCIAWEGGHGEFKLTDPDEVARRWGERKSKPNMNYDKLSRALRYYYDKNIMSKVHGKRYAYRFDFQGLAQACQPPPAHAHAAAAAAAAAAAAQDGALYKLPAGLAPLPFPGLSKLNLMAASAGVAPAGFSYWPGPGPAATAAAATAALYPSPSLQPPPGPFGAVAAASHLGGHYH
# In short: (§1)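 After expression in yeast as GST fusions, human transcription factors were bound to glutathione beads, DNA-barcoded and mixed with a tag-only sample. The pools were incubated with 200 nmole of a 16-mer random double-stranded DNA library in Tris/NaCl/DTT/glycerol buffer (30 min, room temperature), washed and crosslinked with 0.1% formaldehyde. Proximity ligation with BsaI/T4 ligase ran for 1 h at 37 °C, before PCR amplification and sequencing on an Illumina NextSeq500. Binding signal is a hexamer's read frequency for a factor divided by its frequency for the tag-only sample.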
# ETV5 = ETV5 (Homo sapiens, UniProt P41161 1-510); settings: protein: recombinant; tags: N-terminal GST; dsDNA, one strand shown
# Chain of ETV5 (P41161 whole entry): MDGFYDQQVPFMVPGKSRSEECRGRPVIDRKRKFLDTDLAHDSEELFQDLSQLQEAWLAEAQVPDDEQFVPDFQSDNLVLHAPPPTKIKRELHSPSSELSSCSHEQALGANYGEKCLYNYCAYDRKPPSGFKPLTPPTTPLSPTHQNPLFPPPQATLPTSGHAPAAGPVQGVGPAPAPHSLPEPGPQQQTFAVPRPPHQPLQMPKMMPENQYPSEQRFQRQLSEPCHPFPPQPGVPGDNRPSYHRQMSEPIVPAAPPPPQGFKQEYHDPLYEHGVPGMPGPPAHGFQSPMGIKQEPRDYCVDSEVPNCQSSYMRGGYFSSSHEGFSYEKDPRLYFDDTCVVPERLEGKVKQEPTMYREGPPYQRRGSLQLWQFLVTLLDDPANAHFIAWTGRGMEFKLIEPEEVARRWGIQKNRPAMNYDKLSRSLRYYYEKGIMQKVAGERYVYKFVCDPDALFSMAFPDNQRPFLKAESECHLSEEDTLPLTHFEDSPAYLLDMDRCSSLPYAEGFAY
# In short: as §1
# HSF1 = HSF1 (Homo sapiens, UniProt Q00613 1-529); settings: protein: recombinant; tags: N-terminal GST; chain copies: 3; dsDNA, one strand shown
# Chain of HSF1 (Q00613 whole entry): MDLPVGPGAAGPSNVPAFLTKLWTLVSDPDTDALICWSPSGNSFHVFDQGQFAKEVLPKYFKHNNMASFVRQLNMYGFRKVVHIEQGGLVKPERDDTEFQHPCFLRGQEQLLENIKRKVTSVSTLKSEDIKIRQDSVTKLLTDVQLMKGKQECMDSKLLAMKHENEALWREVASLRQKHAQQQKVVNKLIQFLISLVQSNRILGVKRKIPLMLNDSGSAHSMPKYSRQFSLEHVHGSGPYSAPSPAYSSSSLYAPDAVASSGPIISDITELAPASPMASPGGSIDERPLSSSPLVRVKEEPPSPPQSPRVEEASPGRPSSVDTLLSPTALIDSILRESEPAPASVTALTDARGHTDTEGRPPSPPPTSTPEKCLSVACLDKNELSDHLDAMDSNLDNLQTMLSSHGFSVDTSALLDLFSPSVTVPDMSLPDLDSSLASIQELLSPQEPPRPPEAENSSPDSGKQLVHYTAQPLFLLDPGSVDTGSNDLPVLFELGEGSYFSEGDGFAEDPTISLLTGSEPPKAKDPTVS
# In short: as §1
# SPIC = biological target: T2, SPIC (Homo sapiens, UniProt Q8N5J4 1-248); settings: protein: recombinant; tags: N-terminal GST; dsDNA, one strand shown
# T2 sequence: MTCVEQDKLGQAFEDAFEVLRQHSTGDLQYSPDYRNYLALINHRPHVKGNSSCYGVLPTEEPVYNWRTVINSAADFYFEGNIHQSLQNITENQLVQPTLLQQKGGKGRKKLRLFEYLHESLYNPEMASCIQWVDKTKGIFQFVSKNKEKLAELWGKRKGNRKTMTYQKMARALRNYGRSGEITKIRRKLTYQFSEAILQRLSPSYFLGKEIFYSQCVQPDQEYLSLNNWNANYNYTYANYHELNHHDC
# In short: as §1
# ELF4 = ELF4 (Homo sapiens, UniProt Q99607 1-663); settings: protein: recombinant; tags: N-terminal GST; dsDNA, one strand shown
# Chain of ELF4 (Q99607 whole entry): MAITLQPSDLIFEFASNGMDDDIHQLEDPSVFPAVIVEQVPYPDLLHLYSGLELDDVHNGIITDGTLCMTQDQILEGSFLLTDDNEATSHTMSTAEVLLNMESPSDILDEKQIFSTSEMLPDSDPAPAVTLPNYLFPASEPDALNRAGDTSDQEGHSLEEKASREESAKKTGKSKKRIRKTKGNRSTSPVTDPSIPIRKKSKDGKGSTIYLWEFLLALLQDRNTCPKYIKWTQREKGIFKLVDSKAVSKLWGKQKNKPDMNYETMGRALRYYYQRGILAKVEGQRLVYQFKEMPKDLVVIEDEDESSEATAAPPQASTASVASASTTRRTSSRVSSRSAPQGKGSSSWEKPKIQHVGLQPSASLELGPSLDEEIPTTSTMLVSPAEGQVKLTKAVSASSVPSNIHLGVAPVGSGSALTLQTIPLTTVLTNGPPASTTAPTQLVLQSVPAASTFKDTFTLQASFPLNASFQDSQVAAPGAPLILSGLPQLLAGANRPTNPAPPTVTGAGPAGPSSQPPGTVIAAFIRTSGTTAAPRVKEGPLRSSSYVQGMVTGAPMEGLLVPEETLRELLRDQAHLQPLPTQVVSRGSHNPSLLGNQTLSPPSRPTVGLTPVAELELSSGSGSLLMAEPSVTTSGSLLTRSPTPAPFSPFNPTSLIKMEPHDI
# In short: as §1
# ELK4 = biological target: T3, ELK4 (Homo sapiens, UniProt P28324-2 1-405); settings: protein: recombinant; tags: N-terminal GST; dsDNA, one strand shown
# T3 sequence: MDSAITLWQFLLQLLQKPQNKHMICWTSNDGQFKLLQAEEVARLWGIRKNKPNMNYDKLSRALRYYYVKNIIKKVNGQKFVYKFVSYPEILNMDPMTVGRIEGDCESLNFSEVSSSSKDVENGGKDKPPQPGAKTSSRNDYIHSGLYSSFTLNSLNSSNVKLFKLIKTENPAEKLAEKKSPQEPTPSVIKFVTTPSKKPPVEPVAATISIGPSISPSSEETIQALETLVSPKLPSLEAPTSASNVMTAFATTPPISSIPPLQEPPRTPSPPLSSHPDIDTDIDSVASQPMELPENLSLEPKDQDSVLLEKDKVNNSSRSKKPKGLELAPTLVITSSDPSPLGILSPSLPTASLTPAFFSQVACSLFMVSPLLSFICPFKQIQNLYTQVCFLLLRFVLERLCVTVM
# In short: as §1
# ETV2 = biological target: T4, ETV2 (Homo sapiens, UniProt O00321 1-342); settings: protein: recombinant; tags: N-terminal GST; dsDNA, one strand shown
# T4 sequence: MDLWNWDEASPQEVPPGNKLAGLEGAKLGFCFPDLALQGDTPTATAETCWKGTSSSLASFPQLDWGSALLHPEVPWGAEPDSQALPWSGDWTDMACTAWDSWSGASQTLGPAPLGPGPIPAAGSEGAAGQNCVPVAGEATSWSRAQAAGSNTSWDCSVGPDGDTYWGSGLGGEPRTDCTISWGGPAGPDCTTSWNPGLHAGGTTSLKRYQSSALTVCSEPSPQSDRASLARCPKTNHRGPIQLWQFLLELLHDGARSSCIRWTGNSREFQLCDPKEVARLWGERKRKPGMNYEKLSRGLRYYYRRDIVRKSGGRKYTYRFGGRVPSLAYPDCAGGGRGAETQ
# In short: as §1
# ELF3 = biological target: T5, ELF3 (Homo sapiens, UniProt P78545 1-371); settings: protein: recombinant; tags: N-terminal GST; dsDNA, one strand shown
# T5 sequence: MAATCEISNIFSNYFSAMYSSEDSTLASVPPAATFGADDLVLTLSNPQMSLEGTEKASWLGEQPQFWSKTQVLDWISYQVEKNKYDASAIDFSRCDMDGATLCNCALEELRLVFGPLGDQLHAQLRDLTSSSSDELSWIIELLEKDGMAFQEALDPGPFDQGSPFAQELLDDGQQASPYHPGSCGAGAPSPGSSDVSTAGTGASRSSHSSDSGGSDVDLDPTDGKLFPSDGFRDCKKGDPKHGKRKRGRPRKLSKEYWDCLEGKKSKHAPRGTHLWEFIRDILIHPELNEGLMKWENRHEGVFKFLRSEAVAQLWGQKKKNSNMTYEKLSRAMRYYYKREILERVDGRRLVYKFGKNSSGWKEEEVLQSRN
# In short: as §1
# CRX = CRX (Homo sapiens, UniProt O43186 1-299); settings: protein: recombinant; tags: N-terminal GST; dsDNA, one strand shown
# Chain of CRX (O43186 whole entry): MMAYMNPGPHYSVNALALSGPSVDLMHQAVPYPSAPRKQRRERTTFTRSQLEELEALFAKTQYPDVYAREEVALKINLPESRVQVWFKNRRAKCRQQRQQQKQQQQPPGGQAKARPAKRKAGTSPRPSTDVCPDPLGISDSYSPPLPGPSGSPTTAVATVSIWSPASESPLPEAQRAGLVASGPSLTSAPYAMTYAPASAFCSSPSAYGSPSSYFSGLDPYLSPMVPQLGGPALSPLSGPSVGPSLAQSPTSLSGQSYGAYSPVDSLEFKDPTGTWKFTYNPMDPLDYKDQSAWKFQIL
# In short: as §1
# ETV1 = ETV1 (Homo sapiens, UniProt P50549 1-477); settings: protein: recombinant; tags: N-terminal GST; dsDNA, one strand shown
# Chain of ETV1 (P50549 whole entry): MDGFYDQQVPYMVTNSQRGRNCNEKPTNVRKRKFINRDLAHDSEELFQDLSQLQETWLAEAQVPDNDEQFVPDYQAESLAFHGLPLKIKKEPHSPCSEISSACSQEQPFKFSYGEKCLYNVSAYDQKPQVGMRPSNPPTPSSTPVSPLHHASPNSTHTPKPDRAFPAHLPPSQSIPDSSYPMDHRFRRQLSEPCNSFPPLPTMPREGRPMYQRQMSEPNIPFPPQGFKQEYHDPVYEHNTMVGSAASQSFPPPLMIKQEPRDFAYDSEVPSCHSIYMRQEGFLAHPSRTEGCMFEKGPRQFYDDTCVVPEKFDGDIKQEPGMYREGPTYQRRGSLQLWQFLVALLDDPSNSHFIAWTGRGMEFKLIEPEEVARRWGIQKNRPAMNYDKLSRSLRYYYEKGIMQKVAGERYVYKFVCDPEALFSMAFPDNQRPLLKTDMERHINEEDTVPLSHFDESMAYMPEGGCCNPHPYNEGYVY
# In short: as §1
sequence,measurement,setting,value
CCTCAA,binding signal,FEV,"1.42 fold enrichment (6-mer frequency, TF over GST control)"
same,binding signal,ETV5,"1.42 fold enrichment (6-mer frequency, TF over GST control)"
same,binding signal,HSF1,"1.2 fold enrichment (6-mer frequency, TF over GST control)"
same,binding signal,SPIC,"1.46 fold enrichment (6-mer frequency, TF over GST control)"
same,binding signal,ELF4,"1.38 fold enrichment (6-mer frequency, TF over GST control)"
same,binding signal,ELK4,"1.35 fold enrichment (6-mer frequency, TF over GST control)"
same,binding signal,ETV2,"1.61 fold enrichment (6-mer frequency, TF over GST control)"
same,binding signal,ELF3,"1.54 fold enrichment (6-mer frequency, TF over GST control)"
same,binding signal,CRX,"1.15 fold enrichment (6-mer frequency, TF over GST control)"
same,binding signal,ETV1,"1.42 fold enrichment (6-mer frequency, TF over GST control)"
